Potency, viability change, negative = cytotoxic and activity change, negative = cytotoxicity data for 57 molecules are collected here from PubChem BioAssay (Tox21).

Experiment [1] in a line: cAMP Responsive Elements (CRE) small molecule antagonists, cell-based qHTS assay: qHTS cell viability counter screen (AID 2060913). Note: nearly all actives have a fitted effect of over 40% in size. The procedure, abridged:
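CRE-bla HEK293T cells were seeded in assay medium with 10% dialyzed FBS, incubated 18 hrs at 37 C, then exposed to compounds plus 0.25 uM final NKH477 for 3 hrs. Viability was read by CellTiter-Glo luminescence after 30 min, in the same wells.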

Experiment [2] can be described thus: cAMP Responsive Elements (CRE) small molecule agonists, cell-based qHTS assay: qHTS cell viability counter screen (AID 2060914). Note: potency is the fitted concentration of half-maximal effect.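 Note: viability read after 3 h of compound exposure; nearly all actives have a fitted effect of over 50% in size.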 The procedure, abridged:
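CRE-bla HEK 293T cells, plated 18 h at 37 °C, were exposed to compounds for 3 h at 37 °C/5% CO2. Viability was then measured in the same wells by CellTiter-Glo luminescence after 30 min at room temperature.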

Results filed as inconclusive are left out. A number with no mark means an inactive call. The source made the active and inactive calls. Calls come from the whole dose curve; as a rule, active = well fitted cell-killing curve with a large enough effect in the repeat runs; inconclusive = weak or mixed curves, or effect the other way; inactive = flat fitted curve, though single readings scatter.
% is set by controls: 0 for no effect and ±100 for the full control effect.

In the case of `O=C(Cl)c1ccc([N+](=O)[O-])cc1`, the Potency entry in experiment [1] and in experiment [2] was “inactive” each time.

Turning to `CC[N+](CC)(CC(=O)Nc1c(C)cccc1C)Cc1ccccc1` (tested in a mixture with another compound), the Potency entry in experiment [1] and in experiment [2] was “inactive” each time.

Take `Cc1nc2n(c(=O)c1CCN1CCC(c3noc4cc(F)ccc34)CC1)CCC[C@H]2O`: in experiment [1], the viability change, negative = cytotoxic is 2.27% [at 18.9 µM]. In addition, the activity change, negative = cytotoxicity in experiment [2] was 4.41% [at 18.9 µM].

As to `c1ccsc1`, the Potency entry in experiment [1] and in experiment [2] was “inactive” each time.

On to `Cc1ccc2ncccc2c1`, for which the Potency entry in experiment [1] was “inactive”. For the same molecule, the Potency in experiment [2] is 54.5 µM (active).

For the molecule `Nc1nc2c(ncn2COCCO)c(=O)[nH]1`, the Potency result in experiment [1] and in experiment [2] was “inactive” throughout.

In the case of `CN[C@@H]1[C@@H](O)[C@@H](O[C@@H]2[C@H](O)[C@H](O[C@H]3OC(CN)=CC[C@H]3N)[C@@H](N)C[C@H]2N)OCC1(C)O` (some centres undefined), the Potency entry in experiment [1] and in experiment [2] was “inactive” each time.

`CC(C)c1ccc(C=O)cc1`: the Potency entry in experiment [1] and in experiment [2] was “inactive” each time.

As for `NS(=O)(=O)c1cc2c(cc1Cl)NC(C(Cl)Cl)NS2(=O)=O` (centres undefined), the Potency entry in experiment [1] and in experiment [2] was “inactive” throughout.

Regarding `CC1CCc2cc(F)cc3c(=O)c(C(=O)O)cn1c23` (centres undefined), the Potency entry in experiment [1] and in experiment [2] was “inactive” each time.

As for `Cc1ccc(Nc2c(F)cccc2Cl)c(CC(=O)O)c1`, the Potency entry in experiment [1] and in experiment [2] was “inactive” each time.

In the case of `CC(C)(c1cc(Br)c(O)c(Br)c1)c1cc(Br)c(O)c(Br)c1`, the Potency result in experiment [1] and in experiment [2] was “inactive” in each case.

With `COC(c1ccccc1)(c1ccccc1)[C@H](Oc1nc(C)cc(C)n1)C(=O)O`, the Potency entry in experiment [1] and in experiment [2] was “inactive” throughout.

With `O=C1Nc2ccccc2C1(c1ccc(O)cc1)c1ccc(O)cc1`, the Potency entry in experiment [1] and in experiment [2] was “inactive” each time.

With `O=C(C(=O)c1ccco1)c1ccco1`, the Potency result in experiment [1] and in experiment [2] was “inactive” throughout.

`CC(C)(C)C(=O)OCOP(=O)(COCCn1cnc2c(N)ncnc21)OCOC(=O)C(C)(C)C`: the Potency entry in experiment [1] and in experiment [2] was “inactive” in each case.

On to `C/C=C/C(=O)N(CC)c1ccccc1C`, for which the Potency entry in experiment [1] and in experiment [2] was “inactive” throughout.

For `C/C=C/C(=O)OCC(C)C`, the Potency entry in experiment [1] and in experiment [2] was “inactive” in each case.

Regarding `CCCc1ncc(C(=O)O)s1`, the Potency entry in experiment [1] and in experiment [2] was “inactive” throughout.

Regarding `CCN[C@@H]1C[C@H](N)[C@@H](OC2OC(CN)=CCC2N)[C@H](O)[C@H]1O[C@H]1OC[C@](C)(O)[C@H](NC)[C@H]1O` (some centres undefined), the viability change, negative = cytotoxic in experiment [1] is 1.22% [at 0.349 µM]. Also, in experiment [2], the activity change, negative = cytotoxicity is 3.46% [at 0.349 µM].

`CC1=CC(=O)/C(=C(/C)O)C(=O)O1`: the Potency entry in experiment [1] and in experiment [2] was “inactive” each time.

As for `C=CC(=O)OCCCCCCOC(=O)C=C`, the Potency result in experiment [1] and in experiment [2] was “inactive” throughout.

Take `C/C=C(\C)C(=O)OCCc1ccccc1`: the Potency result in experiment [1] and in experiment [2] was “inactive” in each case.

Take `C/C(CC(C)C)=N\O`: the Potency result in experiment [1] and in experiment [2] was “inactive” in each case.

On to `CCC(C(=O)NC(=O)NC(C)=O)c1ccccc1` (centres undefined), for which the Potency result in experiment [1] and in experiment [2] was “inactive” in each case.

Regarding `CN1CCN(C2Cc3ccccc3Sc3ccc(Cl)cc32)CC1` (centres undefined), the Potency entry in experiment [1] and in experiment [2] was “inactive” in each case.

In the case of `C=CC(=O)OCCOC(=O)CCC(=O)O`, the Potency entry in experiment [1] and in experiment [2] was “inactive” each time.

On to `COc1ccc(/C=C/S(=O)(=O)NC(=O)c2ccc(C)cc2Cl)cc1`, for which the Potency result in experiment [1] and in experiment [2] was “inactive” each time.

For the molecule `CCN(CC)C(=S)SSC(=S)N(CC)CC`, the Potency entry in experiment [1] and in experiment [2] was “inactive” throughout.

As for `O=C(Nc1cccc2c(=O)cc(-c3nn[nH]n3)oc12)c1ccc(OCCCCc2ccccc2)cc1`, the Potency entry in experiment [1] and in experiment [2] was “inactive” each time.

As to `Cc1nnc(NS(=O)(=O)c2ccc(N)cc2)s1`, the Potency entry in experiment [1] and in experiment [2] was “inactive” throughout.

As to `COC(=O)CC#N`, the Potency result in experiment [1] and in experiment [2] was “inactive” each time.

As for `CCCCCC(C)=O`, the Potency entry in experiment [1] and in experiment [2] was “inactive” throughout.

As for `Nc1ccncc1N`, the Potency result in experiment [1] and in experiment [2] was “inactive” in each case.

`Cc1ccc(C(=O)c2cc(O)c(O)c([N+](=O)[O-])c2)cc1`: the Potency entry in experiment [1] and in experiment [2] was “inactive” each time.

Turning to `[O-][n+]1cccc(CO)c1`, the Potency entry in experiment [1] and in experiment [2] was “inactive” in each case.

On to `Brc1cc(Br)cc(Br)c1`, for which the Potency entry in experiment [1] and in experiment [2] was “inactive” each time.

As to `CC1(C)[C@@H]2CC[C@]3(C2)[C@@H]1C(=O)CCC3(C)C`, the Potency result in experiment [1] and in experiment [2] was “inactive” throughout.

As to `Nc1nc(N)nc(-c2cc(Cl)ccc2Cl)n1`, the Potency result in experiment [1] and in experiment [2] was “inactive” each time.

`COCCCOc1ccnc(CS(=O)c2nc3ccccc3[nH]2)c1C` (centres undefined): the Potency result in experiment [1] and in experiment [2] was “inactive” each time.

Consider `CC(C)=CCCC(C)O` (centres undefined), for which the Potency entry in experiment [1] and in experiment [2] was “inactive” in each case.

In the case of `CCCCNC(N)=O`, the Potency entry in experiment [1] and in experiment [2] was “inactive” throughout.

Take `CC1(C)[C@@H]2CC[C@@]1(C)[C@H](O)C2`: the Potency entry in experiment [1] and in experiment [2] was “inactive” throughout.

Consider `O=C(O)[C@@H]1[C@H]2C[C@H]3c4[nH]c5ccccc5c4CCN3C[C@@H]2CC[C@@H]1O`, for which the Potency entry in experiment [1] and in experiment [2] was “inactive” each time.

As for `COC(=O)c1ccccc1C`, the Potency entry in experiment [1] and in experiment [2] was “inactive” throughout.

For `CCCC(C)C(O)CC` (centres undefined), the Potency result in experiment [1] and in experiment [2] was “inactive” throughout.

For the molecule `COCc1c(C(C)C)nc(C(C)C)c(/C=C/[C@@H](O)C[C@@H](O)CC(=O)O)c1-c1ccc(F)cc1`, the Potency entry in experiment [1] and in experiment [2] was “inactive” in each case.

For `SCCCCCCCCS`, the Potency entry in experiment [1] and in experiment [2] was “inactive” throughout.

On to `Cc1c[nH]c(=O)[nH]c1=O`, for which the Potency entry in experiment [1] and in experiment [2] was “inactive” each time.

For the molecule `O=C(O)CCSCCC(=O)O`, the Potency result in experiment [1] and in experiment [2] was “inactive” in each case.

In the case of `O=C1CCCc2c(O)cccc21`, the Potency result in experiment [1] and in experiment [2] was “inactive” throughout.

In the case of `Cc1cc(Br)ccc1NC(=O)CCl`, the Potency entry in experiment [1] and in experiment [2] was “inactive” each time.

Take `OC[C@@H](O)[C@@H](O[C@@H]1O[C@H](CO)[C@H](O)[C@H](O)[C@H]1O)[C@H](O)[C@@H](O)CO`: the Potency result in experiment [1] and in experiment [2] was “inactive” each time.

Take `CC(=O)[C@H]1CC[C@H]2[C@@H]3C=CC4=CC(=O)CC[C@@]4(C)[C@@H]3CC[C@]12C`: the Potency entry in experiment [1] and in experiment [2] was “inactive” each time.

As to `Cc1[nH]c(C)c(Cl)c(=O)c1Cl`, the viability change, negative = cytotoxic in experiment [1] was 2.74% [at 18.9 µM]. Further, in experiment [2], the activity change, negative = cytotoxicity is 4.19% [at 18.9 µM].

For the molecule `O=C(O)Cc1cccc2ccccc12`, the Potency entry in experiment [1] and in experiment [2] was “inactive” each time.

Turning to `CC(=O)c1ccc2c(c1)Cc1ccccc1-2`, the Potency entry in experiment [1] and in experiment [2] was “inactive” throughout.
